Experiment [1] addresses Luciferin 4-monooxygenase (Photinus pyralis) (UniProt P08659). As to the kind of experiment: Biochemical firefly luciferase enzyme assay for NPC (AID 624030).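 Also: purified P. pyralis luciferase at 10 nM with luciferin and ATP substrate; nearly all actives have a fitted effect of over 70% in size.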 The method in brief:
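Purified P. pyralis luciferase at 10 nM in 50 mM Tris Acetate (final), luminescence read within 5 minutes of enzyme addition to compounds. Activity normalised to PTC124 versus DMSO; concentration-response curves classed by r2, magnitude and activity.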

In a further experiment the test system is CP215. The experiment in a line: qHTS profiling for inhibitors of Plasmodium falciparum proliferation (AID 504749). Also: nearly all actives have a fitted effect of over 60% in size. Also: potency is read from the fitted curve at half-maximal effect. The following applies: P. falciparum in erythrocytes, SYBR Green DNA, 72 h; series mostly up to 28.7 µM. The method in brief:
(§1)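 P. falciparum-infected erythrocytes (0.3% parasitemia, 2.5% hematocrit) incubated with compound 72 h at 37 C, 5% CO2. Parasite DNA detected by SYBR Green after lysis, overnight at room temperature; normalised to 0.29 uM artemisinin and DMSO.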
(In general: Quantitative high-throughput screening tests each substance at several concentrations.)

In another experiment the test system is CP260. Described as above. The note with it: P. falciparum in erythrocytes, SYBR Green DNA, 72 h; series mostly up to 28.7 µM. Put shortly:
as §1

For another experiment, the system named is CP268. Described as above. The note with it: P. falciparum in erythrocytes, SYBR Green DNA, 72 h; series mostly up to 28.7 µM. Put shortly: as §1
A further experiment deals with CP291. Described as above. The following applies: P. falciparum in erythrocytes, SYBR Green DNA, 72 h; series mostly up to 28.7 µM. Put shortly:
as §1

The next experiment concerns CP297. The experiment is described as above. The note with it: P. falciparum in erythrocytes, SYBR Green DNA, 72 h; series mostly up to 28.7 µM. Put shortly: as §1
A further experiment has as its system CP305. Described as above. The note with it: P. falciparum in erythrocytes, SYBR Green DNA, 72 h; series mostly up to 28.7 µM. Put shortly:
as §1

Another experiment deals with CP335. The description is as above. The note with it: P. falciparum in erythrocytes, SYBR Green DNA, 72 h; series mostly up to 28.7 µM. The method in brief:
as §1

The subject of another experiment is DIV14. The experiment is described as above. The note with it: P. falciparum in erythrocytes, SYBR Green DNA, 72 h; series mostly up to 28.7 µM. The method in brief: as §1
In the next experiment the test system is DIV17. The experiment is described as above. The note with it: P. falciparum in erythrocytes, SYBR Green DNA, 72 h; series mostly up to 28.7 µM. Put shortly: as §1
In another experiment the test system is GB4. Described as above. The following applies: P. falciparum in erythrocytes, SYBR Green DNA, 72 h; series mostly up to 28.7 µM. The method in brief:
as §1

In a further experiment the test system is HB3. Described as above. The following applies: P. falciparum in erythrocytes, SYBR Green DNA, 72 h; series mostly up to 28.7 µM. Put shortly: as §1
The next experiment has as its system ICS. Described as above. The following applies: P. falciparum in erythrocytes, SYBR Green DNA, 72 h; series mostly up to 28.7 µM. Put shortly: as §1
For the next experiment, the system named is JCK. Described as above. The note with it: P. falciparum in erythrocytes, SYBR Green DNA, 72 h; series mostly up to 28.7 µM. Put shortly: as §1
For another experiment, the system named is P93_24. The experiment is described as above. The note with it: P. falciparum in erythrocytes, SYBR Green DNA, 72 h; series mostly up to 28.7 µM. The method in brief:
as §1

The next experiment deals with PC26. The experiment is described as above. The following applies: P. falciparum in erythrocytes, SYBR Green DNA, 72 h; series mostly up to 28.7 µM. The method in brief: as §1
Another experiment deals with PC49. Described as above. The note with it: P. falciparum in erythrocytes, SYBR Green DNA, 72 h; series mostly up to 28.7 µM. Put shortly:
as §1

In a further experiment the test system is TAB109. The experiment is described as above. The following applies: P. falciparum in erythrocytes, SYBR Green DNA, 72 h; series mostly up to 28.7 µM. The method in brief: as §1
The next experiment concerns CP266. Described as above. The note with it: P. falciparum in erythrocytes, SYBR Green DNA, 72 h; series mostly up to 28.7 µM. Put shortly: as §1
For the next experiment, the system named is FAB9. The experiment is described as above. The following applies: P. falciparum in erythrocytes, SYBR Green DNA, 72 h; series mostly up to 28.7 µM. The method in brief:
as §1

Inconclusive results are not listed. Active and inactive are the calls of the source. Calls follow the shape of the dose curve; as a rule, active = well fitted inhibition curve with a large enough effect; inconclusive = small, poorly fitted or top-dose-only effect; inactive = flat fitted curve, though single readings scatter.

Luciferin 4-monooxygenase (Photinus pyralis), sequence (P08659 whole entry, looked up): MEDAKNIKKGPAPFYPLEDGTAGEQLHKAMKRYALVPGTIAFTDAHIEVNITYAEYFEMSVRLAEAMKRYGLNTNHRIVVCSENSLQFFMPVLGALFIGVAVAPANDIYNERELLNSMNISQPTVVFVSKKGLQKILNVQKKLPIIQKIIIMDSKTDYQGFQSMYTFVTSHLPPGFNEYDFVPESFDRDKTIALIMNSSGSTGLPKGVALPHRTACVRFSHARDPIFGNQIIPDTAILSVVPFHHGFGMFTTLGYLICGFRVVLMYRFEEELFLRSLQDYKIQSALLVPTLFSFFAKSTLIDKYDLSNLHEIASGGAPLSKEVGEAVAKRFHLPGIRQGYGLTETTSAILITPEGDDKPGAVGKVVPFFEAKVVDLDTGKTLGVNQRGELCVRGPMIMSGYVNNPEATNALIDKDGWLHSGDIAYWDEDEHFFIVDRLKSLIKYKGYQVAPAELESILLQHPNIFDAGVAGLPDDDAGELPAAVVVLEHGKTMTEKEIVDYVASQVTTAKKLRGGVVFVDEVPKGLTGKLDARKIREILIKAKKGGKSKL

For the compound `CO[C@H]1C[C@@H]2CC[C@@H](C)[C@@](O)(O2)C(=O)C(=O)N2CCCC[C@H]2C(=O)O[C@H]([C@H](C)C[C@@H]2CC[C@@H](O)[C@H](OC)C2)CC(=O)[C@H](C)/C=C(\C)[C@@H](O)[C@@H](OC)C(=O)[C@H](C)C[C@H](C)/C=C/C=C/C=C/1C`, in [1], the Potency result was “inactive”. The Potency in the experiment with CP215 is 1690 nM (active); with CP260 it was 4470 nM (active); in the experiment on CP268, 4780 nM (active); in the experiment on CP291, 4260 nM (active); in the experiment on CP297 it was 4260 nM (active); in the experiment with CP305, 6750 nM (active). Besides, the Potency in the experiment on CP335 is 1900 nM (active); in the experiment with DIV14 it was 1690 nM (active); in the experiment with DIV17, 1690 nM (active); in the experiment with GB4 it was 1690 nM (active); in the experiment with HB3 it was 8910 nM (active); with ICS it was 501 nM (active). For the same compound, the Potency was 10000 nM (active) with JCK; 2000 nM (active) in the experiment on P93_24; 1510 nM (active) in the experiment on PC26; 10000 nM (active) with PC49; 2240 nM (active) in the experiment on TAB109.

In the case of `Cc1ccc(/C=C2/C(=O)C3(C)CCC2C3(C)C)cc1` (stereo not drawn), the Potency result (in experiment [1]; with CP215; with CP260; in the experiment with CP266; in the experiment on CP268; with CP291) was “inactive” in each case. The Potency result in the experiment on CP305, with DIV14, in the experiment with DIV17, with FAB9, in the experiment with GB4 and in the experiment with HB3 was “inactive” in each case. For the same compound, the Potency entry in the experiment on ICS, with JCK, in the experiment with P93_24, in the experiment on PC26, in the experiment on PC49 and in the experiment on TAB109 was “inactive” in each case.

For `NC(=O)OC[C@@H]1[C@H](NC(=O)/C(=N/OCC(=O)O)c2csc(N)n2)C(=O)N1S(=O)(=O)O`, the Potency result (in experiment [1]; in the experiment on CP215; in the experiment with CP260; in the experiment on CP266; with CP291; in the experiment on CP297) was “inactive” each time. Also, the Potency result in the experiment with CP305, in the experiment on CP335, in the experiment with DIV14, in the experiment with GB4, in the experiment with HB3 and in the experiment with ICS was “inactive” throughout. In addition, the Potency result in the experiment with P93_24, in the experiment on PC26, in the experiment with PC49 and with TAB109 was “inactive” throughout. Further, the Potency in the experiment on FAB9 was 100 nM (active).

In the case of `CC(=O)N[C@H]1[C@H](O[C@@H]2c3ccc(c(Cl)c3)Oc3cc4cc(c3O[C@@H]3O[C@H](CO)[C@@H](O)[C@H](O)C3C)Oc3ccc(cc3Cl)C[C@H]3NC(=O)[C@@H](N)c5ccc(O)c(c5)Oc5cc(O)cc(c5)[C@H](NC3=O)C(=O)N[C@H]4C(=O)N[C@H]3C(=O)N[C@@H]2C(=O)N[C@@H](C(=O)O)c2cc(O)cc(O[C@H]4O[C@H](CO)[C@@H](O)C(O)[C@@H]4O)c2-c2cc3ccc2O)O[C@H](CO)[C@@H](O)[C@@H]1O` (stereo partly drawn), the Potency result with CP215, in the experiment on CP260, in the experiment with CP266, in the experiment with CP268, in the experiment with CP291 and in the experiment on CP297 was “inactive” throughout. The Potency result in the experiment on CP305, in the experiment with CP335, with DIV14, in the experiment on DIV17, in the experiment with FAB9 and in the experiment on GB4 was “inactive” throughout. Besides, the Potency entry in the experiment with HB3, in the experiment on ICS, in the experiment on JCK, in the experiment on P93_24, in the experiment on PC26 and in the experiment with PC49 was “inactive” each time.

In the case of `CCCC(=O)O[C@]1(C(=O)COC(C)=O)CC[C@H]2C3C[C@H](F)C4=CC(=O)C=CC4(C)[C@@]3(F)[C@@H](O)CC21C` (stereo partly drawn), the Potency result (in [1]; in the experiment with CP215; in the experiment on CP260; with CP266; in the experiment on CP268; in the experiment on CP291) was “inactive” throughout. Also, the Potency entry with CP297, in the experiment on CP305, in the experiment with CP335, in the experiment on FAB9, with HB3 and in the experiment on JCK was “inactive” throughout. For the same compound, the Potency result with PC49 and in the experiment with TAB109 was “inactive” each time.

Turning to `CO/N=C(/C(=O)N[C@@H]1C(=O)N2C(C(=O)O)=C(CSC(=O)c3ccco3)CSC12)c1csc(N)n1` (stereo partly drawn), the Potency entry (in experiment [1]; with CP215; in the experiment with CP260; in the experiment with CP266; in the experiment with CP268; with CP291) was “inactive” throughout. The Potency entry in the experiment on CP297, with CP335, with DIV14, with DIV17, in the experiment with FAB9 and in the experiment with HB3 was “inactive” throughout. For the same compound, the Potency entry with ICS, with JCK, in the experiment with P93_24, in the experiment with PC26, in the experiment on PC49 and with TAB109 was “inactive” each time.

Consider `NCCCCC(N)C(=O)O` (stereo not drawn), for which the Potency result (in [1]; in the experiment with CP215; in the experiment with CP260; in the experiment on CP266; with CP268; in the experiment on CP291) was “inactive” each time. Moreover, the Potency entry in the experiment on CP305, in the experiment with CP335, with DIV14, with DIV17, with FAB9 and with GB4 was “inactive” throughout. The Potency result in the experiment on HB3, in the experiment on ICS, with JCK, in the experiment on P93_24, in the experiment with PC49 and with TAB109 was “inactive” in each case.

As for `OCC(CO)NC1C[C@](O)(CO)[C@@H](O)[C@H](O)[C@H]1O` (stereo partly drawn), the Potency entry (in experiment [1]; in the experiment on CP215; with CP260; in the experiment on CP268; with CP297; with CP305) was “inactive” each time. Also, the Potency entry with CP335, in the experiment with DIV14, in the experiment on DIV17, in the experiment on FAB9, in the experiment on GB4 and with HB3 was “inactive” each time. The Potency entry in the experiment on ICS, in the experiment with JCK, with P93_24, with PC26, with PC49 and in the experiment on TAB109 was “inactive” in each case.

On to `CC(=O)N1CC(O)CC1C(=O)O` (stereo not drawn), for which the Potency result (in experiment [1]; in the experiment on CP215; with CP266; in the experiment on CP268; in the experiment on CP291; with CP297) was “inactive” each time. The Potency result in the experiment on CP305, in the experiment on CP335, with DIV14, in the experiment with DIV17, in the experiment on FAB9 and with GB4 was “inactive” in each case. The Potency entry in the experiment on HB3, with ICS, in the experiment with JCK, in the experiment with P93_24, with PC26 and in the experiment on PC49 was “inactive” each time. Further, the Potency entry in the experiment on TAB109 was “inactive”.
